The record followed here is PubChem BioAssay (EPA / NIEHS).

Calls of active or inactive are those of the source. How the source made its calls: active means hit-call score of the fitted dose curve at least 0.9, where 1 is the maximum; inactive means score below 0.9.

Chain of Cellular tumor antigen p53 (Homo sapiens) (P04637 whole entry, looked up): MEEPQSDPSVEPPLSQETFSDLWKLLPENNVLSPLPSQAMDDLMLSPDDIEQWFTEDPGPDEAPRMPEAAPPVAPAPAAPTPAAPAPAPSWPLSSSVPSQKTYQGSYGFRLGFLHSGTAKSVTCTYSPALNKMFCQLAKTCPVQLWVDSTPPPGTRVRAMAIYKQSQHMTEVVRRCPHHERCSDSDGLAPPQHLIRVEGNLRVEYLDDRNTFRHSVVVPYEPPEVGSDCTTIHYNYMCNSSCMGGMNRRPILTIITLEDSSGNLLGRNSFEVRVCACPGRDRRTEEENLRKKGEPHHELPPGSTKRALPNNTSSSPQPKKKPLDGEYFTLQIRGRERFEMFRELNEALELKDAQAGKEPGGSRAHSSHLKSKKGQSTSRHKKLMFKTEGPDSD

The target in this test is Cellular tumor antigen p53 (Homo sapiens) (UniProt P04637). The test can be described thus: ATG_p53_CIS: Attagene CIS-FACTORIAL HepG2 Assay for human p53 Transcription Factor (AID 2282994). As to conditions: HepG2 p53 cis-element reporter, Attagene mRNA; actives raise or lower the signal. Here is the method:
ATG_CIS is a cell-based, multiplexed-readout assay that uses HepG2, a human liver cell line, with measurements taken at 24 hours after chemical dosing in a 24-well plate.ATG_p53_CIS is one of 52 assay component(s) measured or calculated from the ATG_CIS assay. It is designed to make measurements of mRNA induction, a form of inducible reporter, as detected with fluorescence intensity signals by Reverse transcription polymerase chain reaction (RT-PCR) and Capillary electrophoresis technology.Data from the assay component ATG_p53_CIS was analyzed into 1 assay endpoint. This assay endpoint, ATG_p53_CIS, was analyzed with bidirectional fitting relative to DMSO as the negative control and baseline of activity. Using a type of inducible reporter, measures of mRNA for gain or loss-of-signal activity can be used to understand the reporter gene at the transcription factor-level as they relate to the gene TP53. Furthermore, this assay endpoint can be referred to as a primary readout, because this assay has produced multiple assay endpoints where this one serves a reporter gene function. To generalize the intended target to other relatable targets, this assay endpoint is annotated to the dna binding intended target family, where the subfamily is tumor suppressor.
Human liver HepG2 cells are transiently transfected with multiple reporter transcription units (MRTUs) in 6-well plates using FuGene 6 reagent (Roche; 3 ml FuGene/1 mg DNA). The MRTU constructs are regulated by a cis-regulating element (promoter). […] A major difference between the CIS and TRANS system is that in CIS activities of endogenous TFs are measured, whereas the TRANS assay evaluates changes in activities of exogenous, chimeric NR-Gal4 proteins. […] At the end of 24 hour incubation, total RNA was isolated using TriZol reagent (Invitrogen). The isolated RNA is then reverse-transcribed using oligo(dT) primer and Mo-MLV reverse transcriptase (Invitrogen) with DNAse I (Ambion) treatment for 30 min. The one-tenth of the produced cDNA was amplified by PCR using Taq DNA polymerase (Invitrogen) and two reporter sequence-specific primers. The PCR products were fluorescently labeled by primer extension with 6-arboxyfluorescein (6-FAM) 5'-labeled reporter sequence-specific primer (2 min at 95 C, 20 s at 68 C and 10 min at 72 C) and these products were digested with 5U of HpaI (New England Biolabs) for 2h at 37 C. The fragments were purified using Qiaquick PCR columns (Qiagen), analyzed on an ABI 3130xL genetic analyzer (Applied Biosystems) with peak positions identified by using a set of X-rhodamine (ROX)-labeled MapMarker1000 molecular weight standards (BioVentures). The raw capillary electrophoresis data was processed using Attagraph software (Attagene).
On to `CC(C)=CC(=O)O`, for which the compound was called inactive. On the same count and under the same terms, next, `O=[N+]([O-])c1cc(N(CCO)CCO)ccc1NCCO`: “inactive”; `CC/C=C\CCCCO`: “inactive”; `N#CCCCC(C#N)CCC#N` (stereo not given): “inactive”. For `Cc1ccc(C(C)(C)O)cc1`, the call was inactive. Take `NC(=O)c1cnccn1`: the compound was classed as inactive. Same read-out and setting: the same measure for `CC(C)=CCCC(C)=CC(=O)O`: “inactive”.

For `CCC(C)(C)C1CCC(OC)CC1` (stereo not given), the call was inactive. Regarding `CC(C)COC(=O)c1ccccc1`, the compound was classed as inactive. For the compound `CCCCOCCOC(=O)c1ccccc1C(=O)OCCOCCCC`, the call was inactive. Same read-out and setting: the same measure for `OCCCO`: “inactive”.

Consider `[Cl][Dy]([Cl])[Cl]`, for which the call was inactive. `CCCCOC(=O)C(C)OC(=O)CCC` (stereo not given): the compound was classed as inactive. On the same count and under the same terms, the same measure for `O=c1cc(-c2ccc(O)cc2)oc2cc(O)cc(O)c12`: “inactive”.

For `Nc1ccn([C@H]2CC[C@@H](CO)O2)c(=O)n1`, the compound was classed as inactive.

For `CCCO`, the result was inactive. As to `CNC(=C[N+](=O)[O-])NCCSCc1ccc(CN(C)C)o1`, the result was inactive.

Take `CC(C)(C)c1ccc(S)cc1`: the outcome was inactive. The same measure, in the same setting: next, `O=S(=O)(O)c1cc(S(=O)(=O)O)c2c(N=Nc3ccccc3)c(O)ccc2c1`: “inactive”.

In the case of `CCCCCc1cccc(=O)o1`, the outcome was inactive. On to `CC(=O)OC(C)(C)C1CC=C(C)CC1` (stereo not given), for which the result was inactive.

In the case of `CCOC(=O)CC1(C)OCC(C)O1` (stereo not given), the compound was called inactive. On the same count and under the same terms, next, `C=COCC1CCC(COC=C)CC1` (stereo not given): “inactive”. Still for that read-out and setting: the same measure for `FC(F)(F)c1ccc(Cl)c(Cl)c1`: “inactive”; for `Nc1ccc(O)c(N)c1`: “inactive”. Consider `COc1ccc(C(C)=O)cc1`, for which the compound was classed as inactive. On to `CCCCOCCOCCOCCO`, for which the outcome was inactive. Same read-out and setting: next, `C=CCCCCCCCCC(=O)OCC`: “inactive”.

With `CCCCC1CCCCC(=O)O1` (stereo not given), the result was inactive.

Turning to `CC1(C)CC(N)CC(C)(CN)C1` (stereo not given), the compound was called inactive.

As for `C[C@H](CCC(=O)O)[C@H]1CC[C@H]2[C@@H]3CC[C@@H]4C[C@H](O)CC[C@]4(C)[C@H]3CC[C@]12C`, the concentration at half-maximal activity (AC50) was 100 µM (active). As to `O=C(C=Cc1ccccc1)OCCCc1ccccc1`, the call was inactive.

Consider `CCCCCCCCOS(=O)(=O)O`, for which the call was inactive. Same read-out and setting: next, `CC(C)Cc1ccccc1`: “inactive”; `O=C1OCc2ccccc21`: “inactive”; `Nc1cc([N+](=O)[O-])ccc1C(=O)O`: “inactive”. Same read-out and setting: the same measure for `CCCCCCCC1CCCC1=O` (stereo not given): “inactive”; for `O=c1cc[nH]cc1`: “inactive”; for `CC(C)(C)C1CCC(O)CC1` (stereo not given): “inactive”. Same read-out and setting: the same measure for `CN1CCc2cccc3c2[C@H]1Cc1ccc(O)c(O)c1-3`: “inactive”.
